Experimental data taken from ChEMBL document CHEMBL3433997, “St. Jude Leishmania screening dataset” (2016).

Each molecule was assayed against Solute carrier family 2, facilitated glucose transporter member 1 (Homo sapiens) (UniProt P11166) (assay: ST_JUDE_LEISH: Cytotoxicity at 2uM final concentration against transgenic Leishmania Mexicana promastigotes LmGLUT1 that are glucose transport deficient and complemented with the human glucose transporter GLUT1. Activity is measured by DNA content using SYBR green in vitro).
Format: functional

Solute carrier family 2, facilitated glucose transporter member 1 (Homo sapiens), sequence (P11166 whole entry): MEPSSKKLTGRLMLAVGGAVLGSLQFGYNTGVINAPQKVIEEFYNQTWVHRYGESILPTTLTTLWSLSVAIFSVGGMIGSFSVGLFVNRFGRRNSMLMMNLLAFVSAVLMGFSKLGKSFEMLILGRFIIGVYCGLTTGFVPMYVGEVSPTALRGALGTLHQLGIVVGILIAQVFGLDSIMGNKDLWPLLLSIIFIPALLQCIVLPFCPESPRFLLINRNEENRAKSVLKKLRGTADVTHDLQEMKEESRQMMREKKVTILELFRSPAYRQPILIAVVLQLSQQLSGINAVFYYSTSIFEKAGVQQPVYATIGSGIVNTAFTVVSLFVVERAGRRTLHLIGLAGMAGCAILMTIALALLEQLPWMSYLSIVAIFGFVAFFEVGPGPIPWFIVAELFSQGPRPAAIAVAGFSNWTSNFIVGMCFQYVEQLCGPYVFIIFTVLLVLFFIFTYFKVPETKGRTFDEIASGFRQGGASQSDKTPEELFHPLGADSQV

Which inhibition does the source give for `CCCCc1cc(=O)oc2cc(C)cc(OCc3ccccc3F)c12` here?
Its inhibition is -0.28%.

How did the inhibition turn out when `CC1CCC(C(C)C)C(OC(=O)CSc2nnc3c(n2)[nH]c2ccccc23)C1` (stereo not given) was run?
The inhibition was -1.05%.

Which inhibition does the source give for `COc1ccc2nccc([C@@H](O)CN3CCC(NC(=O)C(c4ccccc4C)N4CCC(Cc5ccccc5)CC4)CC3)c2c1` (stereo not given in full) here?
Its inhibition is 1.73%.

`O=C(NC1CCCCC1)N(Cc1cccc(-c2ccc(CNCc3ccc4c(c3)OCO4)cc2)c1)C1CCN(Cc2ccccc2)CC1` was tested. Which inhibition did it give?
The inhibition was 8.67%.

With `N#Cc1ccc2c(c1)CCN(CCC1CCC(NC(=O)/C=C/c3nc4ccccc4s3)CC1)CC2` (stereo not given) as the molecule, how does the inhibition read?
Its inhibition is 1.83%.

With `CC1CC(NCCCNc2cc(=O)c3ccccc3[nH]2)c2c1cc(Cl)c(Cl)c2Cl` (stereo not given) as the molecule, how does the inhibition read?
Its inhibition is -1.8%.

How did the inhibition turn out when `O=C(Nc1ccccc1Br)c1cn(-c2ccccc2)nc1-c1cccc([N+](=O)[O-])c1` was run?
Its inhibition is 10.6%.

Which inhibition does the source give for `O=C(c1cc(-c2ccco2)n[nH]1)N1CCN(S(=O)(=O)c2ccc(Cl)cc2)CC1` here?
Its inhibition is -0.38%.

For `Clc1ccc(Nc2nc(Nc3ccc(Cl)c(Cl)c3)nc(Sc3nc4ccccc4[nH]3)n2)cc1Cl`, which inhibition is on record?
Its inhibition is 8.07%.

With `c1ccc(Oc2ccc(Nc3ccnc(Nc4cccc(CNCCCN5CCOCC5)c4)n3)cc2)cc1` as the molecule, how does the inhibition read?
The inhibition was -3.58%.

`CC1CN(CC(O)Cn2c3ccc(Br)cc3c3cc(Br)ccc32)CC(C)O1` (stereo not given) was tested. Which inhibition did it give?
The inhibition was 2.95%.

Which inhibition does the source give for `COc1cc(C(=O)NCc2nn(CCN3CCC(N4CCCC4)CC3)cc2-c2ccc(Cl)c(Cl)c2)cc(OC)c1OC` here?
Its inhibition is -2.77%.

With `COc1cc(C(=O)NCCCN2CCN(c3cccc(Cl)c3)CC2)ccc1-c1cc2cc(Cl)c(Cl)cc2[nH]1` as the molecule, how does the inhibition read?
Its inhibition is 4.57%.

For `CCN(CC)CCCCNc1cc(-c2[nH]c(-c3c(Cl)cccc3Cl)nc2-c2ccc3cc(OC)ccc3c2)ccn1`, which inhibition is on record?
The inhibition was 0.05%.

With `O=C(Nc1cccc(-c2cccc(-c3nc4ccccc4[nH]3)c2)c1)Nc1ccc(Cl)c(Cl)c1` as the molecule, how does the inhibition read?
The inhibition was 6.2%.

With `CN1CCC(C(=O)Nc2cccc(-c3ccc(-c4nc5cc(C(F)(F)F)ccc5[nH]4)s3)c2)CC1` as the molecule, how does the inhibition read?
Its inhibition is 9.29%.

For `O=C(Nc1cccc(F)c1)NC1CCN(c2ccnc3cc(Cl)ccc23)CC1`, which inhibition is on record?
The inhibition was 2.51%.

For `CCN(CC)CCN(Cc1ccc(-c2ccc(C(F)(F)F)cc2)cc1)C(=O)c1ccc(-c2ccc(NC(=O)OC)cc2C)cc1`, which inhibition is on record?
The inhibition was 29.9%.

With `COc1cc2nc(Nc3ccc4c(cnn4Cc4ccccc4)c3)nc(Nc3ccc4c(cnn4Cc4ccccc4)c3)c2cc1OC` as the molecule, how does the inhibition read?
The inhibition was 2.6%.

With `COc1ccc2c(NN=Cc3cccc(Cl)c3)ccnc2c1` as the molecule, how does the inhibition read?
The inhibition was 0.29%.

Which inhibition does the source give for `COc1ccc2nccc([C@@H](O)CN3CCC(NCc4cn5cc(F)ccc5n4)CC3)c2c1` here?
Its inhibition is 2.06%.

For `Fc1ccc2nc(Nc3nc(-c4ccccn4)cs3)sc2c1`, which inhibition is on record?
The inhibition was 20.7%.

`NS(=O)(=O)c1ccc(Nc2nccc(-c3c(-c4cccc(NC(=O)c5c(F)cccc5F)c4)nn4ccccc34)n2)cc1` was tested. Which inhibition did it give?
The inhibition was 11.8%.

Which inhibition does the source give for `C[C@H](Cc1ccc(C[C@@H](C)NCC(O)c2cc(Cl)c(N)c(Cl)c2)cc1)NCC(O)c1cc(Cl)c(N)c(Cl)c1` (stereo not given in full) here?
The inhibition was 0.36%.

For `CN1CCN(c2ccnc3ccc(NC(=O)Nc4cccc5c(C#N)cccc45)cc23)CC1`, which inhibition is on record?
Its inhibition is 2.25%.

With `CCCC1(NC[C@@H](O)[C@H](Cc2ccccc2)NC(=O)c2cc(NCC)cc(N3CCCCS3(=O)=O)c2)CCCCC1` as the molecule, how does the inhibition read?
The inhibition was -0.81%.

How did the inhibition turn out when `O=C(O)CNCC(O)c1ccccc1` (stereo not given) was run?
Its inhibition is 0.32%.

How did the inhibition turn out when `CC(C)c1ccc2[nH]c(C(=O)NC3CCC(N4CCCc5ccc(C#N)cc5C4)CC3)cc2c1` (stereo not given) was run?
Its inhibition is 3.48%.

`COc1cccc2c(NN=Cc3ccccc3F)ccnc12` was tested. Which inhibition did it give?
Its inhibition is 7.43%.

With `CC(C)C[C@@H](NC(=O)OC(C)(C)C)C(=O)Nc1ccc(Cc2ccc(NC(=O)[C@@H](CC(C)C)NC(=O)OC(C)(C)C)cc2)cc1` as the molecule, how does the inhibition read?
The inhibition was 3.6%.

With `CS(=O)(=O)N1CC2(CCN(CCC(NC(=S)Nc3ccccc3)c3ccc(Cl)c(Cl)c3)CC2)c2ccccc21` (stereo not given) as the molecule, how does the inhibition read?
Its inhibition is 3.72%.

`CCOc1cccc(C(=O)Nc2cccc(CN3CCCN(Cc4cccc(O)c4)CC3)c2)c1` was tested. Which inhibition did it give?
Its inhibition is 4.67%.

Which inhibition does the source give for `COc1ccc(OCC(=O)Nc2nc(-c3ccc(OC)cc3)c(C)s2)cc1` here?
The inhibition was 1.08%.

With `COc1ccc(-c2ccc(NC(=O)c3cccc(C#N)c3)cc2)cc1CN1CCC(O)CC1` as the molecule, how does the inhibition read?
The inhibition was -0.68%.

`CCNc1cc(C(=O)N[C@@H](Cc2ccccc2)[C@H](O)CNC2CC3CCC2C3)cc(N2CCCCS2(=O)=O)c1` (stereo not given in full) was tested. Which inhibition did it give?
The inhibition was 1.78%.

How did the inhibition turn out when `COc1ccc(C(C)Nc2nc(N)c3cc(OC)c(OC)cc3n2)cc1` (stereo not given) was run?
Its inhibition is 4.72%.

`COc1cc(NC(=O)c2cccs2)c(OC)cc1NC(=O)Nc1cccc(Cl)c1` was tested. Which inhibition did it give?
Its inhibition is 3.28%.

Which inhibition does the source give for `O=C(Cc1c[nH]cn1)Nc1cccc(-c2ccc(-c3nc4ccccc4[nH]3)cc2)c1` here?
Its inhibition is 1.81%.

For `Cc1cnc(CN(Cc2ccc(-c3ccc(CNCCc4ccc(S(C)(=O)=O)cc4)cn3)cc2)C(=O)c2nn(-c3ccccc3)nc2C)cn1`, which inhibition is on record?
Its inhibition is 5.03%.

How did the inhibition turn out when `CC(C)C(=O)Nc1c(F)cc(F)cc1CCc1ccc(O)cc1` was run?
The inhibition was 7.29%.

What follows are molecules tested against Hexose transporter 1 (Plasmodium falciparum) (UniProt O97467) (assay: ST_JUDE_LEISH: Cytotoxicity at 2uM final concentration against transgenic Leishmania Mexicana promastigotes LmPfHT that are glucose transport deficient and complemented with the Plasmodium falciparum hexose transporter. Activity is measured by DNA content using SYBR green in vitro).
Format: functional

`CCCCc1cc(=O)oc2cc(C)cc(OCc3ccccc3F)c12` was tested. Which inhibition did it give?
The inhibition was 1.33%.

Which inhibition does the source give for `CC1CCC(C(C)C)C(OC(=O)CSc2nnc3c(n2)[nH]c2ccccc23)C1` (stereo not given) here?
The inhibition was -0.14%.

`COc1ccc2nccc([C@@H](O)CN3CCC(NC(=O)C(c4ccccc4C)N4CCC(Cc5ccccc5)CC4)CC3)c2c1` (stereo not given in full) was tested. Which inhibition did it give?
Its inhibition is 1.16%.

For `O=C(NC1CCCCC1)N(Cc1cccc(-c2ccc(CNCc3ccc4c(c3)OCO4)cc2)c1)C1CCN(Cc2ccccc2)CC1`, which inhibition is on record?
The inhibition was 5.99%.

Which inhibition does the source give for `N#Cc1ccc2c(c1)CCN(CCC1CCC(NC(=O)/C=C/c3nc4ccccc4s3)CC1)CC2` (stereo not given) here?
The inhibition was 0.31%.

For `CC1CC(NCCCNc2cc(=O)c3ccccc3[nH]2)c2c1cc(Cl)c(Cl)c2Cl` (stereo not given), which inhibition is on record?
Its inhibition is -2.9%.

Which inhibition does the source give for `O=C(Nc1ccccc1Br)c1cn(-c2ccccc2)nc1-c1cccc([N+](=O)[O-])c1` here?
The inhibition was 10.4%.

For `O=C(c1cc(-c2ccco2)n[nH]1)N1CCN(S(=O)(=O)c2ccc(Cl)cc2)CC1`, which inhibition is on record?
Its inhibition is -0.62%.

With `Clc1ccc(Nc2nc(Nc3ccc(Cl)c(Cl)c3)nc(Sc3nc4ccccc4[nH]3)n2)cc1Cl` as the molecule, how does the inhibition read?
The inhibition was 9.05%.

With `c1ccc(Oc2ccc(Nc3ccnc(Nc4cccc(CNCCCN5CCOCC5)c4)n3)cc2)cc1` as the molecule, how does the inhibition read?
The inhibition was -2.31%.

For `CC1CN(CC(O)Cn2c3ccc(Br)cc3c3cc(Br)ccc32)CC(C)O1` (stereo not given), which inhibition is on record?
Its inhibition is 2.45%.

How did the inhibition turn out when `COc1cc(C(=O)NCc2nn(CCN3CCC(N4CCCC4)CC3)cc2-c2ccc(Cl)c(Cl)c2)cc(OC)c1OC` was run?
The inhibition was 3.08%.

For `COc1cc(C(=O)NCCCN2CCN(c3cccc(Cl)c3)CC2)ccc1-c1cc2cc(Cl)c(Cl)cc2[nH]1`, which inhibition is on record?
The inhibition was 4.17%.

How did the inhibition turn out when `CCN(CC)CCCCNc1cc(-c2[nH]c(-c3c(Cl)cccc3Cl)nc2-c2ccc3cc(OC)ccc3c2)ccn1` was run?
The inhibition was -1.62%.

Which inhibition does the source give for `O=C(Nc1cccc(-c2cccc(-c3nc4ccccc4[nH]3)c2)c1)Nc1ccc(Cl)c(Cl)c1` here?
Its inhibition is 6.7%.

`CN1CCC(C(=O)Nc2cccc(-c3ccc(-c4nc5cc(C(F)(F)F)ccc5[nH]4)s3)c2)CC1` was tested. Which inhibition did it give?
Its inhibition is 10%.

How did the inhibition turn out when `O=C(Nc1cccc(F)c1)NC1CCN(c2ccnc3cc(Cl)ccc23)CC1` was run?
The inhibition was 1.28%.

With `CCN(CC)CCN(Cc1ccc(-c2ccc(C(F)(F)F)cc2)cc1)C(=O)c1ccc(-c2ccc(NC(=O)OC)cc2C)cc1` as the molecule, how does the inhibition read?
Its inhibition is 17.9%.

With `COc1cc2nc(Nc3ccc4c(cnn4Cc4ccccc4)c3)nc(Nc3ccc4c(cnn4Cc4ccccc4)c3)c2cc1OC` as the molecule, how does the inhibition read?
The inhibition was 2.44%.

With `COc1ccc2c(NN=Cc3cccc(Cl)c3)ccnc2c1` as the molecule, how does the inhibition read?
Its inhibition is 0.23%.

With `COc1ccc2nccc([C@@H](O)CN3CCC(NCc4cn5cc(F)ccc5n4)CC3)c2c1` as the molecule, how does the inhibition read?
Its inhibition is 2.19%.

With `Fc1ccc2nc(Nc3nc(-c4ccccn4)cs3)sc2c1` as the molecule, how does the inhibition read?
The inhibition was 10.8%.

Which inhibition does the source give for `NS(=O)(=O)c1ccc(Nc2nccc(-c3c(-c4cccc(NC(=O)c5c(F)cccc5F)c4)nn4ccccc34)n2)cc1` here?
Its inhibition is 14.8%.

With `C[C@H](Cc1ccc(C[C@@H](C)NCC(O)c2cc(Cl)c(N)c(Cl)c2)cc1)NCC(O)c1cc(Cl)c(N)c(Cl)c1` (stereo not given in full) as the molecule, how does the inhibition read?
Its inhibition is 0.31%.

Which inhibition does the source give for `CN1CCN(c2ccnc3ccc(NC(=O)Nc4cccc5c(C#N)cccc45)cc23)CC1` here?
Its inhibition is 2.35%.

`CCCC1(NC[C@@H](O)[C@H](Cc2ccccc2)NC(=O)c2cc(NCC)cc(N3CCCCS3(=O)=O)c2)CCCCC1` was tested. Which inhibition did it give?
Its inhibition is 0.97%.

With `O=C(O)CNCC(O)c1ccccc1` (stereo not given) as the molecule, how does the inhibition read?
Its inhibition is -0.04%.

For `CC(C)c1ccc2[nH]c(C(=O)NC3CCC(N4CCCc5ccc(C#N)cc5C4)CC3)cc2c1` (stereo not given), which inhibition is on record?
The inhibition was 0.9%.

Which inhibition does the source give for `COc1cccc2c(NN=Cc3ccccc3F)ccnc12` here?
Its inhibition is 7.62%.

Which inhibition does the source give for `CC(C)C[C@@H](NC(=O)OC(C)(C)C)C(=O)Nc1ccc(Cc2ccc(NC(=O)[C@@H](CC(C)C)NC(=O)OC(C)(C)C)cc2)cc1` here?
The inhibition was 3.72%.

For `CS(=O)(=O)N1CC2(CCN(CCC(NC(=S)Nc3ccccc3)c3ccc(Cl)c(Cl)c3)CC2)c2ccccc21` (stereo not given), which inhibition is on record?
The inhibition was 1.67%.

How did the inhibition turn out when `CCOc1cccc(C(=O)Nc2cccc(CN3CCCN(Cc4cccc(O)c4)CC3)c2)c1` was run?
Its inhibition is 5.58%.

For `COc1ccc(OCC(=O)Nc2nc(-c3ccc(OC)cc3)c(C)s2)cc1`, which inhibition is on record?
The inhibition was 0.94%.

`COc1ccc(-c2ccc(NC(=O)c3cccc(C#N)c3)cc2)cc1CN1CCC(O)CC1` was tested. Which inhibition did it give?
Its inhibition is -0.84%.

With `CCNc1cc(C(=O)N[C@@H](Cc2ccccc2)[C@H](O)CNC2CC3CCC2C3)cc(N2CCCCS2(=O)=O)c1` (stereo not given in full) as the molecule, how does the inhibition read?
The inhibition was 1.76%.

Which inhibition does the source give for `COc1ccc(C(C)Nc2nc(N)c3cc(OC)c(OC)cc3n2)cc1` (stereo not given) here?
Its inhibition is 4.66%.

`COc1cc(NC(=O)c2cccs2)c(OC)cc1NC(=O)Nc1cccc(Cl)c1` was tested. Which inhibition did it give?
Its inhibition is 3.25%.

How did the inhibition turn out when `O=C(Cc1c[nH]cn1)Nc1cccc(-c2ccc(-c3nc4ccccc4[nH]3)cc2)c1` was run?
Its inhibition is 3.82%.

Which inhibition does the source give for `Cc1cnc(CN(Cc2ccc(-c3ccc(CNCCc4ccc(S(C)(=O)=O)cc4)cn3)cc2)C(=O)c2nn(-c3ccccc3)nc2C)cn1` here?
The inhibition was 3.95%.

How did the inhibition turn out when `CC(C)C(=O)Nc1c(F)cc(F)cc1CCc1ccc(O)cc1` was run?
Its inhibition is 8.12%.
